Potency and cytotoxicity increase data for 36 compounds are collected here from PubChem BioAssay (Tox21).

SMILES strings stand for the structures. Records with an inconclusive call do not appear. Where a call stands in place of a potency, no number is given. Unmarked numbers belong to inactive results. Calls of active or inactive are those of the source. The call rests on the fitted dose curve; in most records, active means well fitted activation curve with a large enough effect in the repeat runs; inconclusive means weak or mixed curves; inactive means flat fitted curve, though single readings scatter.

The nature of one test: A CellTox Green Cytotoxicity Assay to monitor cytotoxicity in HepG2 cells - 32 hour (AID 1224883). Further: nearly all actives have a fitted effect of over 50% in size. Further: potency means the concentration at half of the fitted maximal effect. The note with it: CellTox Green fluorescence; series mostly up to 76.8 µM. In a few lines: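 Cytotoxicity was tracked as dead-cell DNA fluorescence in HepG2 cells treated with test compounds at 37 C; each time-point value comes from one kinetic series spanning 0, 8, 16, 24, 32 and 40 h.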
In the case of `Oc1ccccc1C=NCc1ccccc1`, the Potency result was “inactive”.
Still for that read-out and setting: then `CC/C=C\CCOC(=O)CCCCC`, with “inactive”; and `CCCCOc1cc(C(=O)NCCN(CC)CC)c2ccccc2n1`, with 23.9 µM (active); and `CCCCNc1ccc(C(=O)OCCN(CC)CC)cc1`, with “inactive”.
Take `COC(=O)/C=C(/C)N`: the Potency entry is “inactive”.
Consider `CC(C)C(=O)OCC(C)(C)C(O)C(C)C` (stereo unspecified), for which the Potency result is “inactive”.
On the same count and under the same terms, then `CCOc1ccc(NS(=O)(=O)c2ccc(N)cc2)nn1`, with “inactive”.
The same measure, in the same setting: then `CCCN(CCC)C(=O)C(CCC(=O)O)NC(=O)c1ccccc1` (stereo unspecified), with “inactive”.
On the same count and under the same terms, then `CCCc1c2oc(C(=O)O)cc(=O)c2cc2c(=O)cc(C(=O)O)n(CC)c12`, with “inactive”; and `CC1=C2[C@H](/C=C(\C)C(=O)O)CC[C@@H](C)[C@H]2CC1`, with “inactive”.
As for `CC(C)S`, the Potency result is “inactive”.
As to `C=CC(C)(O)CC/C=C(\C)CCC=C(C)C` (stereo unspecified), the Potency was 21.9 µM (active).

The nature of another test: A CellTox Green Cytotoxicity Assay to monitor cytotoxicity in HEK293 cells - 8 hour (AID 1224884). Further: nearly all actives have a fitted effect of over 35% in size. The settings on record: CellTox Green fluorescence; series mostly up to 76.8 µM. Put shortly:
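Real-time, in one plate: 600 HEK293 cells/well with dead-cell DNA dye, pinned compound after 5 h, 37 C incubation over 40 h; viable cells give no appreciable fluorescence.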
In the case of `CCCCCCOc1ccc(N)cc1`, the Potency result is “inactive”.
Same read-out and setting: then `CC1=NN(c2cc(Cl)c(S(=O)(=O)O)cc2Cl)C(=O)C1N=Nc1ccc(S(=O)(=O)O)cc1` (stereo unspecified), with “inactive”; and `CCC1(C)NC(=O)NC1=O` (stereo unspecified), with “inactive”.
For the compound `CCCCCCCCCCCCCCCCOP(=O)([O-])OCC[N+](C)(C)C`, the Potency entry was “inactive”.
On the same count and under the same terms, then `CCCCCCCCc1ccc(S(=O)(=O)O)cc1`, with “inactive”.
`CCc1cc2cc(OC)c(OC)cc2c(Cc2ccccc2)n1`: the Potency result is “inactive”.
On the same count and under the same terms, then `CN(C)CCOc1ccccc1Cc1ccccc1`, with “inactive”.
Same read-out and setting: then `Cc1onc(-c2ccccc2)c1C(=O)Cl`, with “inactive”.
The same measure, in the same setting: then `C=CCCCCCCCCO`, with “inactive”; and `COC(=O)N[C@H](C(=O)N[C@@H](Cc1ccccc1)[C@@H](O)CN(Cc1ccc(-c2ccccn2)cc1)NC(=O)[C@@H](NC(=O)OC)C(C)(C)C)C(C)(C)C`, with “inactive”.
Turning to `CCCCCOc1ccc(C2SC(=O)NC2=O)cc1OCC` (stereo unspecified), the Potency entry is “inactive”.
Same read-out and setting: for `NCCCN1CCN(CCCN)CC1` the value was “inactive”.
Same read-out and setting: then `CC[C@H]1CC[C@H](NCc2cc3c(cc2OC)[C@H]2C[C@H]2C(=O)N3C)[C@H](c2ccccc2)N1`, with “inactive”.
Still for that read-out and setting: for `CCN(CC)CCNC(=O)COc1ccc(Cl)cc1` the value was “inactive”.
For the compound `COc1ccc2nc(NC(=O)Nc3ccccc3)sc2c1`, the Potency entry is “inactive”.
The same measure, in the same setting: then `CCC(=O)c1ccc2c(c1)N(CCCN(C)C)c1ccccc1S2`, with “inactive”; and `Cc1cc(NS(=O)(=O)c2ccc(N)cc2)nc(C)n1`, with “inactive”; and `O=Cc1ccc(O)c(O)c1O`, with “inactive”.
With `CN(C)C(=O)NC1(c2ccccc2)CCN(CCC[C@]2(c3ccc(Cl)c(Cl)c3)CCCN(C(=O)c3ccccc3)C2)CC1`, the cytotoxicity increase is -1.4% [at 15.8 µM].
In the case of `CN1CCN(C2=Nc3ccccc3Oc3ccc(Cl)cc32)CC1`, the Potency result is “inactive”.
Consider `CCN(CC)CCOc1ccc(Cc2ccccc2)cc1`, for which the Potency entry is “inactive”.
On the same count and under the same terms, then `CN(CCCN1c2ccccc2CCc2ccccc21)CC(=O)c1ccc(Cl)cc1`, with “inactive”.
On the same count and under the same terms, for `Nc1ccc(Oc2ccc(N)c(N)c2)cc1` the value was “inactive”; for `Cc1ccc(C(C)C)cc1O`, “inactive”.
